FMDV inh: High Throughput Screening for Foot and Mouth Disease Virus Antivirals; FMDV antiviral cell-based qHTS; Potency, µM (highest dose often 57.9 µM), actives largely listed as inhibitors; hit rate 1.2% among 410,000; calls by dose curve; tested in HEK293T cells; also: read-out not given here; nearly all actives have a fitted effect of over 45% in size
VACV mCherry inh: qHTS for Stage-Specific Inhibitors of Vaccinia Orthopoxvirus: mCherry Reporter Primary qHTS. Vaccinia virus mCherry reporter infection, fluorescence. Potency, µM (doses to about 36.5 µM), usual class: inhibitors. hit rate 0.63% among 310,000; calls by dose curve; tested in A549 cells; also: nearly all actives have a fitted effect of over 35% in size
Giardia FBPA inh: qHTS Assay for Inhibitors of Fructose-1,6-bisphosphate Aldolase from Giardia Lamblia | hit rate 0.71% among 290,000 | purified Giardia FBPA | Potency, µM (series often up to 59.6 µM), hits mostly inhibitors | A8B2U2 | AID 2451, 2010; also: nearly all actives have a fitted effect of over 55% in size
Target sequence (A8B2U2 whole entry, looked up): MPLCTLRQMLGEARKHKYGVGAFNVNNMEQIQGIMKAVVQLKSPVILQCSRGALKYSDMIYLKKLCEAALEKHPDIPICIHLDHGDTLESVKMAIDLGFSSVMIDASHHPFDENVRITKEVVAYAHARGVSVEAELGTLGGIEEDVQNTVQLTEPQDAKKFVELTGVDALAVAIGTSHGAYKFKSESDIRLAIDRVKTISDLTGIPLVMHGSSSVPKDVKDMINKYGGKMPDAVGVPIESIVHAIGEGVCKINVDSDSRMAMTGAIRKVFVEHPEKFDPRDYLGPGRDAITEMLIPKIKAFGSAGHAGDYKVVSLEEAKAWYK
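40 nM FBPA preincubated 10 min at RT with compound (up to 57.5 uM final), then substrate plus GAPDH/TPI/NAD/arsenate coupling and diaphorase/resazurin added. Fluorescence read after 20 min at RT, 525/598 nm.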
HCV inh: qHTS Assay for Inhibitors of Hepatitis C Virus (HCV); Potency, µM (top dose mostly 41.8 µM), actives largely listed as inhibitors; Huh7.5.1 HCVcc-Cre infection, luciferase reporter, 44 h; hit rate 3.4% among 340,000; AID 651820, 2012
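Cells (1,000/well) were plated 4 h before compound, then infected with HCVcc-Cre virus (~0.5 moi). After 44 h further culture, infection was read as luciferase luminescence following a 15 min substrate incubation at room temperature.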
HCMV inh: qHTS Assay for inhibitors of the human cytomegalovirus (HCMV); HFF cells, HCMV-luciferase reporter, 72 h; hits give low values; activity change, negative = inhibition, % at 57.5 µM; hit rate 4.5% among 410,000; in the data active = activity change below about -60%; inconclusive = no clear call, values can overlap the other calls; inactive = above about -39%
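Compounds were evaluated in HFFs infected with an HCMV luciferase reporter virus (MOI 1 PFU/cell). Luciferase in lysates collected 72 h post infection served as the replication measure.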
Vaccinia Venus: qHTS for Stage-Specific Inhibitors of Vaccinia Orthopoxvirus: Venus Reporter Primary qHTS. Vaccinia virus Venus reporter expression, fluorescence. Potency, µM (highest dose often 36.5 µM), most hits filed as inhibitors. hit rate 0.46% among 330,000; calls by dose curve; tested in A549 cells; also: nearly all actives have a fitted effect of over 30% in size
Each line names hits and unclear results; the compound was inactive in the other large screens; ! = not active in a repeat. This is a sample that favours compounds with a hit; in the whole collection about 7.5% have one here. Unless noted, calls follow the shape of the dose curve; as a rule, active = well fitted curve in the direction sought with a large enough effect; inconclusive = small, poorly fitted or top-dose-only effect, or another doubt; inactive = no such curve, though single readings can be large; an effect the other way counts as inactive or inconclusive.

Cc1ccc(C)c(NC(=O)C(c2ccccc2)N2Cc3ccccc3C2=O)c1 (stereo not drawn)	none (no result: Giardia FBPA inh, HCV inh)
CC(Sc1nnc(Cc2cccs2)n1C1CC1)C(=O)NC1CCS(=O)(=O)C1 (stereo not drawn)	none (no result: Giardia FBPA inh)
CC(C)[C@@H](CC(=O)N[C@@H]1CCNC[C@H]1C(=O)N[C@H](CC(=O)N[C@@H](CCC(=O)O)CC(=O)O)Cc1ccccc1)NC(=O)C[C@H](Cc1ccccc1)NC(=O)[C@@H]1CNCC[C@H]1N	none (no result: FMDV inh, VACV mCherry inh, HCV inh, HCMV inh, Vaccinia Venus)
Cc1ccc(/C=C/c2onc(C)c2S(=O)(=O)N2CCC(C(=O)Nc3ccc(Br)c(C)c3)CC2)cc1	none (no result: Giardia FBPA inh, HCV inh)
C=CCC1(CC=C)CCCN1C(=O)c1cc(COc2ccc(C)nc2)on1	FMDV inh inconclusive, HCV inh 0.79µM, HCMV inh -76 (no result: VACV mCherry inh, Vaccinia Venus)
O=C(Nc1ccc(F)c(F)c1)C1CCN(S(=O)(=O)c2cccc3nonc23)CC1	FMDV inh 20µM, HCV inh inconclusive, HCMV inh -77
C=CC[C@@H](CC(=O)N(CCO)Cc1ccccc1)C(=O)N[C@H](COC(=O)[C@@H](CC=C)Cc1ccc(F)cc1)c1ccccc1	FMDV inh inconclusive, HCV inh 11µM, Vaccinia Venus inconclusive (no result: Giardia FBPA inh)
CN(Cc1ccc(Cl)c(Cl)c1)C(=O)c1cccc(S(=O)(=O)N2CCN(Cc3ccccc3)CC2)c1	HCV inh 10µM (no result: VACV mCherry inh, Giardia FBPA inh, Vaccinia Venus)
Cc1cc(NC(=O)C2CCN(S(=O)(=O)c3c(C)noc3C)CC2)ccc1Br	FMDV inh inconclusive, HCMV inh -61! (no result: Giardia FBPA inh)
O=C(CN1C(=O)COc2ccccc21)NCCCN1CCCC1	HCMV inh active (no result: VACV mCherry inh, Giardia FBPA inh, Vaccinia Venus)
O=C(CSc1cccc[n+]1[O-])Nc1cc(Cl)ccc1[N+](=O)[O-]	none (no result: Giardia FBPA inh)
NC(N)=NCCCC(NC(=O)c1ccccc1)C(=O)Nc1ccc2ccccc2c1 (stereo not drawn)	HCV inh inconclusive (no result: Giardia FBPA inh)
CN1CCN(S(=O)(=O)c2cccc(C(=O)N(C)Cc3cccs3)c2)CC1	none (no result: VACV mCherry inh, Giardia FBPA inh, Vaccinia Venus)
C=CC[C@H](CC(=O)N(CCO)Cc1ccccc1)C(=O)N[C@H](COC(=O)[C@H](CC=C)CC(=O)OC(C)(C)C)Cc1ccccc1	HCV inh 11µM, Vaccinia Venus inconclusive (no result: Giardia FBPA inh)
CCc1ccccc1N(C)S(=O)(=O)c1cc(-c2cc(C)no2)ccc1OC	HCV inh 14µM (no result: VACV mCherry inh, Vaccinia Venus)
COc1cc2c(c(OC)c1OC)-c1ccc(N(C)CC(OC)OC)c(=O)cc1[C@@H](NC(C)=O)CC2	HCMV inh -87
O=C(CCn1cnnn1)Nc1ccc(F)cc1	HCMV inh -103!
Cc1n[nH]c(C)c1S(=O)(=O)N1CCCC(C(=O)Nc2nccs2)C1 (stereo not drawn)	HCMV inh -98
CN(Cc1cccc(F)c1)C(=O)c1cccc(S(=O)(=O)N2CCN(Cc3ccccc3)CC2)c1	FMDV inh inconclusive (no result: Giardia FBPA inh, HCMV inh)
CCOC(=O)CC1(C)Oc2ccccc2N1S(=O)(=O)c1ccc(C)cc1 (stereo not drawn)	VACV mCherry inh inconclusive (no result: Giardia FBPA inh, HCV inh)
CCC(=O)N1N=C(c2ccc(NS(=O)(=O)c3ccc(C)cc3)cc2)CC1c1ccco1 (stereo not drawn)	HCV inh 11µM (no result: VACV mCherry inh, Giardia FBPA inh, Vaccinia Venus)
COc1ccc(-c2cn3nc(N4CCC(C(=O)Nc5ccc(C)cc5)CC4)sc3n2)cc1	none (no result: Giardia FBPA inh, HCV inh)
CCC(=O)N1CCN(c2ccc(Cl)cc2NC(=O)c2ccc3c(c2)OCCO3)CC1	HCMV inh -61 (no result: VACV mCherry inh, Vaccinia Venus)
C=CC[C@H](CC(=O)NCCO)C(=O)NC[C@H](OC(=O)[C@@H](CC=C)Cc1ccc(F)cc1)c1ccccc1	none (no result: Giardia FBPA inh)
C(=N\n1cnnc1)/c1ccccn1	none (no result: VACV mCherry inh, Vaccinia Venus)
Cc1cc(C(C)(C)C)cc(C)c1CCNC(=O)c1c(C)noc1C	FMDV inh inconclusive, HCV inh 11µM, HCMV inh inconclusive (no result: Giardia FBPA inh)
CCc1ccc(NC(=O)C2CCN(S(=O)(=O)c3c(C)noc3/C=C\c3ccc(OC)cc3)CC2)cc1	FMDV inh inconclusive (no result: Giardia FBPA inh, HCV inh)
CN=CC1=C(O)C(C(=O)OC)C(C)(C)CC1=O (stereo not drawn)	none
CN(Cc1ccccc1)S(=O)(=O)c1ccc2[nH]cc(C(=O)NCC3CCCO3)c(=O)c2c1 (stereo not drawn)	FMDV inh inconclusive, HCMV inh -107, Vaccinia Venus inconclusive (no result: HCV inh)
CC(=Nc1ccc(C)cc1)c1sc2ccccc2c1O	HCV inh 13µM (no result: FMDV inh)
O=c1[nH]c(-c2ccccc2)nc(-c2ccccc2)c1Cl	none (no result: Giardia FBPA inh)

Screens (PubChem)
